Bioassay records deposited in PubChem by several laboratories.
The list is not random: actives were taken first. Their share in the collection is about 2.2%.
Autophagy mod – alters autophagy in cells. calls only at 10 µM (by protocol). 190,000 tested, 0.98% active. MEF GFP-LC3 puncta imaging; test concentration mostly 10 µM;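 active means percentage of spot-positive cells more than 3 SD above its plate mean, without a fluorescence outlier flag or 80% toxicity; inconclusive means no clear call, values can overlap the other calls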;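 further: spot-positive cell cutoff set from DMSO-treated cells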
Arbovirus anti – arbovirus infection inhibition; arbovirus infection cell-based antiviral screen; inhibition, % at 10 µM; 200,000 tested, 0.37% active; AID 1251; in the data active means inhibition above about 30%
Efa HMGR inh – inhibitors of class II HMG-CoA reductase from Enterococcus faecalis; inhibition, % at 10 µM; AID 1066; purified E. faecalis HMGR, NADPH absorbance 340 nm kinetic; 190,000 tested, 0.41% active;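 active means inhibition above a set limit, the median over all tested compounds plus 3 SD, cut at about 9.5% in these data; inconclusive means no clear call, values can overlap the other calls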;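 further: enzyme runs in reverse so mevalonate oxidation gives rising NADPH absorbance; 0% = complete reaction with DMSO and 100% = background rate lacking mevalonate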
DTT redox prof – compounds producing H2O2 with reducing agent – biochemical, NIH compound library profiling, artefact control for MLSCN library redox annotation, primary screen. DTT-dependent redox cycling H2O2, phenol red/HRP absorbance; 100% = 100 µM peroxide control, 0% = buffer. activation, % at 10 µM. 200,000 tested, 0.03% active;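 active means activation of at least 50% relative to the plate's high and low controls in the primary single-dose screen; inactive means activation below 50%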;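 further: compound incubated with DTT at 0.8 mM final as the reducing agent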
Ins promoter up – MIN6 insulin promoter up-regulation. MIN6 insulin promoter-GFP reporter, high-content imaging; hits give high values. z-score at 5 µM. 190,000 tested, 0.3% active;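 active means z-score above 3 at 5 µM with at least 500 cells counted in the well; inconclusive means wells under 500 cells, flagged as cytotoxic or low count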
NCF1 inh – blocks human p47phox regulatory protein of NADPH oxidases | P14598 | p47phox/p22phox peptide binding, fluorescence polarization, 2 h | inhibition, % at 24.7 µM | 220,000 tested, 0.53% active | AID 1274;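 active means inhibition above about 30%, limit read from the data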;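 further: 0% = p47phox with labelled peptide and 100% = labelled peptide alone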
Target sequence (P14598 whole entry, looked up): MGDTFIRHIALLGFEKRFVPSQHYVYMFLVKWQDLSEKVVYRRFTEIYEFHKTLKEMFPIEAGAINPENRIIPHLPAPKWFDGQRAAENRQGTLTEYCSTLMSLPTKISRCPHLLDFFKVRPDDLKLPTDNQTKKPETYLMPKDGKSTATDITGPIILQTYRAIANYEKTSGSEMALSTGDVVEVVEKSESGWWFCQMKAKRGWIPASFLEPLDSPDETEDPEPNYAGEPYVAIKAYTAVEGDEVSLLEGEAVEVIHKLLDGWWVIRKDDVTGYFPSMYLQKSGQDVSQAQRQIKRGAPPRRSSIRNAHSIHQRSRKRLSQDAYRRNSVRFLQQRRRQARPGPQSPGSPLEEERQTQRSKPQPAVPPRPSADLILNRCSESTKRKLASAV
The depositor's hits bear a star.

Cc1cc(C)c2c(=O)[nH]c(SCC(=O)NCc3ccccc3)nc2n1 was read as Autophagy mod inactive, Arbovirus anti 2, Efa HMGR inh -1, DTT redox prof 0, Ins promoter up 0.03 and NCF1 inh -6.
For Cc1ccc(S(=O)(=O)NC(=O)Nn2c(C)nnc2C)cc1 the results were Autophagy mod inactive, Arbovirus anti 14, Efa HMGR inh 2, DTT redox prof 2, Ins promoter up -0.05 and NCF1 inh -14.
O=C(COC(=O)Cc1ccccc1[N+](=O)[O-])NC1CCCC1 was read as Autophagy mod active, Arbovirus anti 1, Efa HMGR inh 1, DTT redox prof -2, Ins promoter up -0.7 and NCF1 inh 1.
For CCC1=Nc2cc(C(=O)NCCCOC)ccc2Sc2ccccc21 the results were Autophagy mod active, Arbovirus anti -13, Efa HMGR inh 1, DTT redox prof 0, Ins promoter up -0.94 and NCF1 inh -12.
For CN(/N=C/c1ccc(O)cc1O)c1nc(-c2ccccc2)cc(-c2ccccc2)n1 the results were Autophagy mod inactive, Arbovirus anti -36, Efa HMGR inh -4, DTT redox prof 0, Ins promoter up 0.69 and NCF1 inh -6.
`CCCOc1ccc(-c2nc(C#N)c(N3CCN(CC)CC3)o2)cc1` gave Autophagy mod inactive, Arbovirus anti -1, Efa HMGR inh 0, DTT redox prof 0, Ins promoter up -1.4 and NCF1 inh -2.
Screening COc1ccc(CCNC(=O)COC(=O)c2ccc(N3CCCC3=O)cc2)cc1OC returned Autophagy mod inactive, Arbovirus anti 5, Efa HMGR inh 5, DTT redox prof 0, Ins promoter up 0.4 and NCF1 inh -1.
For NC(=S)Nc1cccc(O)c1 the results were Ins promoter up 0.04 and NCF1 inh -9.
For CCC(C)(C)n1nnnc1C(c1cc2cc(C)cc(C)c2[nH]c1=O)N1CCN(Cc2ccc3c(c2)OCO3)CC1 (centres undefined) the results were Autophagy mod active, Arbovirus anti -8, Efa HMGR inh -5, DTT redox prof 0 and NCF1 inh -16.
Screening CN(C)C(=O)C12CCC(C)(c3nc4ccccc4nc31)C2(C)C (centres undefined) returned Autophagy mod inactive, Arbovirus anti 0, Efa HMGR inh -1, DTT redox prof 1, Ins promoter up 3.4* and NCF1 inh 3.
`Cc1sc(-n2c(C)cc(/C=C3\SC(=S)NC3=O)c2C)c(C#N)c1C` gave Autophagy mod inactive, Arbovirus anti -4, Efa HMGR inh 11*, DTT redox prof -8 and NCF1 inh -131.
`CCN(CCCn1c(SCC#N)nc2ccccc2c1=O)c1ccccc1` gave Autophagy mod inactive, Arbovirus anti -2, Efa HMGR inh 1, DTT redox prof 2, Ins promoter up -2.1 and NCF1 inh -18.
`Clc1ccc2oc(-c3ccccn3)nc2c1` gave Autophagy mod inactive, Arbovirus anti -4, Efa HMGR inh -8, DTT redox prof 3, Ins promoter up 3* and NCF1 inh -16.
For CCN(CC)C(=O)c1sc(NC(=O)c2ccc(OC)c([N+](=O)[O-])c2)c(C#N)c1C the results were Autophagy mod inactive, Arbovirus anti 10, Efa HMGR inh -8, DTT redox prof 0, Ins promoter up 0.29 and NCF1 inh -25.
COc1ccc(C2=NC(=O)/C(=C\c3cc(OC)c(OC)c(OC)c3)O2)cc1 was read as Autophagy mod inactive, Arbovirus anti 2, Efa HMGR inh 2, DTT redox prof 0, Ins promoter up 3* and NCF1 inh 16.
`CCOc1ccc(-c2cc(C(=O)NCC3CCCO3)c3ccccc3n2)cc1` (centres undefined) gave Autophagy mod inactive, Arbovirus anti 1, Efa HMGR inh -3, DTT redox prof 0, Ins promoter up 0.28 and NCF1 inh -7.
Screening CC(C)(C)c1ccc(C(=O)Nc2sc3c(c2C(=O)O)CCC3)cc1 returned Autophagy mod inactive, Arbovirus anti 32*, Efa HMGR inh -7, DTT redox prof 0, Ins promoter up -1.1 and NCF1 inh -13.
